Entries with a potency or affinity are not part of this list. Inconclusive results are not listed. The source made the active and inactive calls.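 Rule for the calls: active = a valid curve of falling signal whose half-effect concentration is at most ten times the top tested dose; inconclusive = flat curve at 30 to 70% inhibition, or poor fit; inactive = signal rise, flat within 30%, or potency beyond limit.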
Each compound was assayed against Scavenger receptor class B member 1 (Mus musculus) (UniProt Q61009) (assay: inhibitors of SR-BI mediated HDL lipid uptake, dose response, ldlA[mSR-BI] cells, fluorescence, cherry pick (AID 493194;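 note: CHO cells lacking LDL receptor and overexpressing mouse SR-BI; cellular uptake of fluorescently labeled HDL measured as cell fluorescence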)). Details: CHO ldlA[mSR-BI] DiI-HDL uptake fluorescence, 3 h; series mostly up to 35 µM.
Scavenger receptor class B member 1 (Mus musculus), sequence (Q61009 whole entry, looked up): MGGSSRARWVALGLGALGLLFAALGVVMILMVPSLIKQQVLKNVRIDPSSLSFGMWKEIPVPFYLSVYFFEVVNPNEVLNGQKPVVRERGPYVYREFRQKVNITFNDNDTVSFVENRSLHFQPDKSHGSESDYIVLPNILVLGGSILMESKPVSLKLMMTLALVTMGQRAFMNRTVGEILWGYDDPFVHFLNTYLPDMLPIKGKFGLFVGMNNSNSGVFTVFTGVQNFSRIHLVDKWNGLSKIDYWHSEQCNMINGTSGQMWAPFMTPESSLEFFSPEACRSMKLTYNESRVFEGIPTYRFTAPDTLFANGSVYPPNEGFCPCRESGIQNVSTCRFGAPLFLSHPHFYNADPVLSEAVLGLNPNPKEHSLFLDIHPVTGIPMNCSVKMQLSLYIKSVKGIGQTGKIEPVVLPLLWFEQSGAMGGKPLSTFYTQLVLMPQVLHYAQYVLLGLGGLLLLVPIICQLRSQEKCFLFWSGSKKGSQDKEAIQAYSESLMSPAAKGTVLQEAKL

outcome, inactive:
c1ccc(CCNc2nc(-c3ccncc3)nc3ccccc23)cc1
Cc1ccc2c(c1)C(=O)C(=O)N2CC(=O)Nc1ccc(N2CCOCC2)cc1
CNc1nc(-c2ccc3c(c2)CCN3C(=O)c2ccc(F)cc2)cs1
COc1cc2c(C#CCCCO)c(-c3ccsc3)oc(=O)c2cc1OC
Cc1cccc(NC(=O)N2C3CCCC2CC(NC(=O)C(C)(C)C)C3)c1 (stereo not drawn)
O=C(OCCNc1ncc(C(F)(F)F)cc1Cl)c1ccc(S(=O)(=O)N2CCOCC2)cc1
COc1ccc(CCn2c(C)cc(C(=O)CSc3nc(N)cc(=O)[nH]3)c2C)cc1
CN1CCC2CC1c1cc(-c3ccc(C(F)(F)F)cc3)ccc12 (stereo not drawn)
COc1cc(OC)cc(C(=O)N[C@H](C(=O)OCC(=O)c2ccc3c(c2)NC(=O)CO3)C(C)C)c1
CCOC(=O)N1CCC(NC(=O)c2ccc3c(c2)N(Cc2ccc(F)cc2)CCS3)CC1
Cc1cc(CN(C)C(=O)C2CCC(=O)N(CCc3cccc(F)c3)C2)on1 (stereo not drawn)
CN(C(=O)COC(=O)c1c2c(nc3ccccc13)/C(=C/c1cccc([N+](=O)[O-])c1)CCC2)C1CCS(=O)(=O)C1 (stereo not drawn)
Cc1ccc(C(=O)COc2cc(O)c3c(=O)cc(-c4ccccc4)oc3c2)cc1
CCOc1ccccc1NC(=O)C(CC(C)C)NC(=O)C1CCC(C)CC1 (stereo not drawn)
CNc1nc(-c2ccc3c(c2)CCN3C(=O)c2ccccc2F)c(C)s1
CCOC(=O)c1c(C)n(-c2ccc(C)cc2)c2c(CC(C)=O)c(Br)c(OC)c(O)c12
COc1ccccc1CNC(=O)C1CCN(C(=O)c2sccc2-n2cccc2)CC1
Cc1ccc(F)cc1NC(=O)C1C2CCC(O2)C1C(=O)O (stereo not drawn)
CCOC(=O)C1CCN(C(=O)Cn2nc(C)n3nc(-c4ccc(OC)cc4)cc3c2=O)CC1
O=C(OCc1ccccc1)N1CCC2CC1c1cc(-c3ccc(F)cc3)ccc12 (stereo not drawn)
CC(C)CN(C(=O)COC(=O)C12CC3CC(CC(O)(C3)C1)C2)C1CCS(=O)(=O)C1 (stereo not drawn)
CC(C)CN(CC(C)C)C(=O)COn1nnc2ccc(S(=O)(=O)N3CCOCC3)cc21
O=C(Nc1ccc(-c2csc(Nc3cccc(C(F)(F)F)c3)n2)cc1)c1cccc(C(F)(F)F)c1
CCOC(=O)C(=O)Nc1nc(-c2ccc3c(c2)CCN3C(=O)C2CC2)c(C)s1
Cc1ccc(C(C(=O)NC(C)(C)C)N(Cc2cccs2)C(=O)c2ccc3c(c2)OCCO3)cc1 (stereo not drawn)
Cc1cccc(NC(=O)c2cc(-c3cc(C)cc(C)c3O)n[nH]2)c1
O=C(Cc1cccs1)NCCSc1c(-c2ccc(Cl)cc2)[nH]c2ccccc12
CC(C)C(=O)N1CCc2cc(-c3csc(N)n3)ccc21
Cc1cc(C(=O)COC(=O)c2ccc(Cl)c(S(N)(=O)=O)c2)c(C)n1C1CC1
CCN(CC)C(=O)c1cccc(NC(=O)c2cc(C3CC3)nc3c2cnn3C(C)C)c1
COc1ccc(S(=O)(=O)N2CCC(C(=O)NN3CCCCC3)CC2)cc1OC
COc1ccc(CCN2CC(C(=O)NCc3cc(C(C)C)no3)CCC2=O)cc1 (stereo not drawn)
COc1ccc(C)cc1N(CC(=O)NC1CCCC1)C(=O)Cn1nnc(-c2ccc(C)o2)n1
O=C(Nc1ccc(-c2nc3ccccc3o2)cc1)c1cc(-n2cnnc2)ccc1Cl
Cc1cc(C)nc(N2CCC(C(=O)N3CCN(c4cc(Cl)ccc4C)CC3)CC2)n1
CCOC(=O)C1=C(CNCCOc2ccc(OC)cc2)NC(=O)NC1c1ccc2c(c1)OCO2 (stereo not drawn)
O=C(CCCC(=O)N(CC(=O)NC1CCCC1)C1CCCC1)Nc1ccccn1
COCCOC(=O)c1[nH]c2c(c1C)C(=O)CC(c1ccco1)C2 (stereo not drawn)

Reference: PubChem BioAssay AID493194 (Broad Institute, 2011)
